Results: PubChem BioAssay (Tox21)
Inconclusive results are not listed. Where a call stands in place of a potency, no number is given. Values without a mark were called inactive. Calls of active or inactive are those of the source. Unless noted, calls follow the shape of the full dose curve.

How the values were obtained:
[1] = qHTS assay to identify small molecule antagonists of the vitamin D receptor (VDR) signaling pathway - cell viability counter screen (AID 743225; active = well fitted curve in the direction sought with a large enough effect in the repeat runs; an effect the other way counts as inactive or inconclusive; also: nearly all actives have a fitted effect of over 50% in size)
Method in brief: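 Viability counter screen run in the same wells as the beta-lactamase reporter assay: HEK 293T VDR-UAS-bla cells, 16 h compound exposure at 37C with 3 nM (final) 1-alpha,25-dihydroxyvitamin D3. CellTiter-Glo luminescence, 30 min, room temperature.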

[2] = qHTS assay to identify small molecule agonists of the NFkB signaling pathway - cell viability counter screen (AID 1159515); also: nearly all actives have a fitted effect of over 55% in size; also: potency is read from the fitted curve at half-maximal effect
Method in brief: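 Luminescence from CellTiter-Glo (30 min, room temperature) gives viability, measured in the same wells as the beta-lactamase reporter read. Cells were NFkB-bla ME-180, 2,000 per well, treated 5 hr with compounds.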

[3] = qHTS assay to identify small molecule agonists of the endoplasmic reticulum stress response signaling pathway (AID 1159516; active = well fitted activation curve with a large enough effect in the signal ratio in the repeat runs, not every such curve was filed as active; the % refers to the signal ratio)
Method in brief: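 Read-out is beta-lactamase cleavage of a FRET substrate (405 nm excitation; 460 and 530 nm emissions) in ESRE-bla HeLa cells after a 5 hr compound exposure at 37 C. Substrate incubation ran 2 hr at room temperature.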

[4] = qHTS assay to identify small molecule agonists of the endoplasmic reticulum stress response signaling pathway - cell viability counter screen (AID 1159517);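 also: HeLa cells carrying an ER stress response element beta-lactamase reporter; series mostly up to about 61 µM; nearly all actives have a fitted effect of over 50% in size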
Method in brief: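 CellTiter-Glo was added to wells already read for beta-lactamase FRET, and luminescence was recorded 30 min later. Cells: ESRE-bla HeLa, 1,500 per well, compound exposure 5 hr at 37 C.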

[5] = qHTS assay to identify small molecule antagonists of the retinoid-related orphan receptor gamma (ROR-gamma) signaling pathway - cell viability counter screen (AID 1159520; active = well fitted curve in the direction sought with a large enough effect in the repeat runs; an effect the other way counts as inactive or inconclusive; also: nearly all actives have a fitted effect of over 50% in size; also: potency is read from the fitted curve at half-maximal effect)
Method in brief: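 Tet-on ROR gamma CHO cells (1,000/well) were plated 4 hr, given compounds in DMSO for 2 hr at 37 C, then induced with 1 uM final doxycycline for 16 hr. Viability was read as ATP by CellTiter-Glo luminescence after 30 min.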

[6] = qHTS assay to identify small molecule agonists of the AP-1 signaling pathway - cell viability counter screen (AID 1159525); also: nearly all actives have a fitted effect of over 55% in size; also: potency is read from the fitted curve at half-maximal effect
Method in brief: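 ME-180 AP-1-bla, 2500 cells/well, Opti-MEM + 0.5% dialyzed FBS; overnight 37 °C; cpd 15-pt titration, 5 h 37 °C; CellTiter-Glo 30 min RT; luminescence read; normalised to TOAB and DMSO controls.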

[7] = qHTS assay to identify small molecule agonists of the AP-1 signaling pathway (AID 1159526)
[8] = biological target: Retinoic acid receptor RXR-alpha (Homo sapiens) (UniProt P19793); test: qHTS assay to identify small molecule agonists of the RXR signaling pathway (AID 1159527); also: nearly all actives have a fitted effect of over 35% in size
Method in brief: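 Agonist mode; 9-cis retinoic acid positive control. HEK 293T UAS-bla reporter cells, 2% charcoal-stripped FBS, 16 hr compound exposure at 37 C/5% CO2. LiveBLAzer B/G FRET substrate 2 hr RT; ex 405, em 460/530 nm.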

[9] = qHTS assay to identify small molecule agonists of the RXR signaling pathway - cell viability counter screen (AID 1159529; active = well fitted curve in the direction sought with a large enough effect in the repeat runs; an effect the other way counts as inactive or inconclusive; also: nearly all actives have a fitted effect of over 50% in size; also: potency is read from the fitted curve at half-maximal effect)
Method in brief: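 Luminescence from CellTiter-Glo (30 min, RT) measured viability in the same wells as the beta-lactamase reporter readout. Cells: GeneBLAzer RXR-alpha HEK 293T, 2% charcoal-stripped FBS. Compound exposure 16 hr, 37 C.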

[10] = biological target: Nuclear receptor ROR-gamma (Homo sapiens) (UniProt P51449); test: qHTS assay to identify small molecule antagonists of the retinoid-related orphan receptor gamma (ROR-gamma) signaling pathway (AID 1159521; active = well fitted curve in the direction sought with a large enough effect in the repeat runs; an effect the other way counts as inactive or inconclusive)
Method in brief: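 Luminescence readout (ONE-Glo, 30 min RT) after 16 h doxycycline induction; loss of signal scored as antagonism. CHO cells with TET-inducible RORγ and RORE-LUC reporter; compounds added 2 h before 1 uM final doxycycline.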

Retinoic acid receptor RXR-alpha (Homo sapiens), sequence (P19793 whole entry, looked up): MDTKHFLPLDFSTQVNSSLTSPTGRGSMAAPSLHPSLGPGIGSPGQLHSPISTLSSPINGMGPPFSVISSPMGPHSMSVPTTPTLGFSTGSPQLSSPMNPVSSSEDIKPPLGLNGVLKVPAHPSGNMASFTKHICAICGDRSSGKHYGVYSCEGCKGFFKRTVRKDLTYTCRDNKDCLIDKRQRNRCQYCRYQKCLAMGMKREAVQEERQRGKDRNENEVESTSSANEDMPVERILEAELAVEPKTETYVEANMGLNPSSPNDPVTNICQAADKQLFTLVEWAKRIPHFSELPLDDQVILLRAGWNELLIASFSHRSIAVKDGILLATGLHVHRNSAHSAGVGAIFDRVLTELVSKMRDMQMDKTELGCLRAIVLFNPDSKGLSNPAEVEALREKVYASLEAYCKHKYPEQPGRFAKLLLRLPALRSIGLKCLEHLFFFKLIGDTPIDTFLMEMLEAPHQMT

SMILES	Potency [1]	Potency [2]	Potency [3]	Potency [4]	Potency [5]	Potency [6]	Potency [7]	Potency [8]	Potency [9]	Potency [10]
COC(C)(C)CCO	inactive	inactive	inactive	inactive	inactive	inactive	inactive	inactive	inactive	
CN(C)CCN(Cc1ccsc1)c1ccccn1	inactive	inactive	inactive	inactive	inactive	inactive	inactive	inactive	inactive	
CCC(CC)Nc1ccc(C)c(C)c1	inactive	inactive	inactive	inactive	inactive					inactive
CC(=O)NO		inactive	inactive	inactive	inactive	inactive	inactive	inactive	inactive	
COc1ccc(S(=O)(=O)N2C(=O)[C@@](c3ccccc3OC)(N3C[C@H](O)C[C@H]3C(=O)N(C)C)c3cc(Cl)ccc32)c(OC)c1		inactive	inactive	inactive	inactive	inactive	inactive			
CCOC(=O)C(F)(F)F		inactive	inactive	inactive	inactive	inactive	inactive	inactive	inactive	
OC[C@H]1O[C@@H](OCCc2ccc(O)cc2)[C@H](O)[C@@H](O)[C@@H]1O	inactive	inactive	inactive	inactive	inactive	inactive	inactive	inactive	inactive	
CCCCCCCCCCO[C@@H]1O[C@H](CO)[C@@H](O)[C@H](O)[C@H]1O		inactive	inactive	inactive	inactive	inactive	inactive			
OCc1cc(C(O)CNCCCCCCOCCCCc2ccccc2)ccc1O (stereo unspecified)		inactive	inactive	inactive	inactive	inactive				
C[N+](C)(C)CCOC(=O)CCC(=O)OCC[N+](C)(C)C	inactive	inactive	inactive	inactive	inactive	inactive	inactive	inactive	inactive	
CCN(CC)CCOC(=O)C(c1ccccc1)C1CCCCC1 (stereo unspecified)	inactive	inactive	inactive	inactive	inactive					inactive
O=P(O)(OCc1ccccc1)OCc1ccccc1		inactive	inactive	inactive	inactive	inactive	inactive	inactive		
O=C(O)C(S)C(S)C(=O)O (stereo unspecified)		inactive	inactive	inactive	inactive	inactive	inactive			
O=C(Cl)c1cc(C(=O)Cl)cc(C(=O)Cl)c1		inactive	inactive	inactive	61.1 µM (active)	inactive	inactive	inactive		
CCO[Si](CCCCl)(OCC)OCC		inactive	inactive	inactive	inactive	inactive	inactive	inactive		
CN(C)CCCN1c2ccccc2Sc2ccccc21		inactive	inactive	inactive	inactive	inactive				
CN(C)c1ccc(CCO)cc1	inactive	inactive	inactive	inactive	inactive	inactive			inactive	
C[C@H]1C[C@H]2[C@@H]3CCC4=CC(=O)C=C[C@]4(C)[C@@]3(Cl)[C@@H](O)C[C@]2(C)[C@@]1(O)C(=O)CO	inactive	inactive	inactive	inactive	inactive	inactive	inactive			
CCCCCCCCCCCCCCCCCCOS(=O)(=O)O		43.6 µM (active)	inactive	inactive	inactive	38.9 µM (active)			43.6 µM (active)	
CCOC(=O)C(=O)CCc1ccccc1	inactive	inactive	inactive	inactive	inactive	inactive	inactive		inactive	
CCO[C@H](Cc1ccc(OCCc2ccc(OS(C)(=O)=O)cc2)cc1)C(=O)O	inactive	inactive	inactive	inactive	inactive	inactive	inactive		inactive	
Nc1ccc([N+](=O)[O-])c(C(F)(F)F)c1		inactive	inactive	inactive	inactive		inactive	inactive	inactive	
COS(=O)(=O)C(F)(F)F	inactive	inactive	inactive	inactive	inactive	inactive		inactive	inactive	
O=C(O)C1(C(=O)Nc2ccc(Cl)cc2Cl)CC1	inactive	inactive	inactive	inactive	inactive	inactive				
CCCCc1ncc(/C=C(\Cc2cccs2)C(=O)O)n1Cc1ccc(C(=O)O)cc1	inactive	inactive	inactive	inactive	inactive	inactive			inactive	
CCOC(=O)C1=C[C@]2(CC)CCCN3CCc4c(n1c1ccccc41)[C@@H]32	inactive	inactive	inactive	inactive	inactive	inactive			inactive	
OC(CN1CCC(Cc2ccc(F)cc2)CC1)c1ccc(Cl)cc1 (stereo unspecified)		inactive	inactive	inactive	inactive	inactive			inactive	
CN(C)CCN(Cc1ccc(Cl)cc1)c1ccccn1	inactive	inactive	inactive	inactive	inactive	inactive				
